Hits are enriched below; roughly 15% of the tested compounds scored in any of these assays.
Sm TGR block = qHTS Assay for the Inhibitors of Schistosoma Mansoni Peroxiredoxins; Schistosoma mansoni thioredoxin glutathione reductase (TGR), Q962Y6; purified TGR, DTNB reduction, TNB absorbance 405 nm; Potency, µM (series often up to 114 µM), for inactives: at the top dose activity change, negative = inhibition, actives largely listed as inhibitors; actives 3% (n = 360,000); AID 485364, 2010; also: potency is read from the fitted curve at half-maximal effect; % is scaled to controls: 0 for no effect and ±100 for the full control effect; nearly all actives have a fitted effect of over 60% in size
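TGR 20 nM + NADPH 100 uM (dispensed conc.), cpd preinc 15 min RT; start with NADPH (500 uM addition) then DTNB (15 mM addition). Kinetic TNB absorbance, 405 nm filter. Four-parameter Hill fit across titration.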
Pf growth 96h = Primary qHTS for delayed death inhibitors of the malarial parasite plastid, 96 hour incubation; actives 6.9% (n = 320,000); Potency, µM (doses to about 28.7 µM), inactives show at the top dose activity change, negative = inhibition, most hits filed as inhibitors; P. falciparum luciferase reporter growth, 96 h; AID 504834, 2011; also: potency is read from the fitted curve at half-maximal effect; % is scaled to controls: 0 for no effect and ±100 for the full control effect
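Infected RBCs, 2% Hct / 0.05% parasitemia final; luciferase-reporter P. falciparum; cpd 96 h, 37 C, 5% CO2; luciferase detection reagent; luminescence.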
SARS PLP yeast = qHTS of Yeast-based Assay for SARS-CoV PLP; Potency, µM (titrated, usually from 32.9 µM), inactives show at the top dose activity, positive = growth rescue, actives largely listed as activators; AID 485353, 2010; actives 0.19% (n = 330,000); S. cerevisiae expressing SARS-CoV PLpro, growth rescue; calls by dose curve; also: potency is read from the fitted curve at half-maximal effect; 0% is about no effect; nearly all actives have a fitted effect of over 55% in size
Pf growth 48h = Primary qHTS for delayed death inhibitors of the malarial parasite plastid, 48 hour incubation; P. falciparum luciferase growth in erythrocytes, 48 h; Potency, µM (series often up to 28.7 µM), for the others: at the top dose activity change, negative = inhibition, most hits filed as inhibitors; actives 5.9% (n = 310,000); AID 504832, 2011; also: potency is read from the fitted curve at half-maximal effect; % is scaled to controls: 0 for no effect and ±100 for the full control effect
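Luciferase-expressing parasites in RBCs, 2% Hct / 0.1% parasitemia final; RPMI 1640 + 0.5% Albumax; 37 C, 5% CO2, one generation; luminescence read-out, lower signal = inhibition.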
HCV inhibitor = qHTS Assay for Inhibitors of Hepatitis C Virus (HCV); Huh7.5.1 HCVcc-Cre infection, luciferase reporter, 44 h; Potency, µM (series often up to 41.8 µM), without a hit: top-dose activity change, negative = inhibition, actives largely listed as inhibitors; actives 3.4% (n = 340,000); AID 651820, 2012; also: potency is read from the fitted curve at half-maximal effect; % is scaled to controls: 0 for no effect and ±100 for the full control effect
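HCVcc-Cre virus at an moi near 0.5 was added right after compound to cells cultured 4 h from seeding (1,000 cells/well). Luciferase activity was determined 44 h later, 15 min after substrate addition at RT.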
HCMV inh = qHTS Assay for inhibitors of the human cytomegalovirus (HCMV); HFF cells, HCMV-luciferase reporter, 72 h; stronger effect = lower value; activity change, negative = inhibition, % at 57.5 µM; actives 4.5% (n = 410,000); AID 1259415, 2018; in the data active = activity change below about -60%; inconclusive = no clear call, values can overlap the other calls; inactive = above about -39%; also: % is scaled to controls: 0 for no effect and ±100 for the full control effect
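After 16 h attachment at 37C, HFF cells received test compound and HCMV-luciferase (1 PFU/cell); reporter luminescence read 72 h later, data normalized against buffer-only and known inhibitor Salinomycin.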
An asterisk follows results filed as active; ? = inconclusive; nt = not tested or not shown; [ ] = remark or other dose. Unless noted, calls follow the shape of the dose curve; as a rule, active = well fitted curve in the direction sought with a large enough effect; inconclusive = small, poorly fitted or top-dose-only effect, or another doubt; inactive = no such curve, though single readings can be large; an effect the other way counts as inactive or inconclusive.

SMILES | Sm TGR block | Pf growth 96h | SARS PLP yeast | Pf growth 48h | HCV inhibitor | HCMV inh
CCOc1ccc(NC(=O)OCCN2CCN(CCc3ccccc3)C(C)C2)cc1 (configuration not stated) | nt | nt | nt | nt | 11µM* | ?
Cc1cccc(N2C(=O)CSC23CCCCC3)c1 | 6% | 1.5µM* | -13% | -21% | -1% | ?
O=C(CN1CCOCC1)Nc1nc2ccc(Br)cc2s1 | -2% | nt | -15% | 44% | -12% | ?
Cn1nc(-c2ccccc2F)c2cc(C(=O)N3CCN(c4ccccc4F)CC3)sc21 | -3% | nt | nt | nt | nt | -28
O=C(Nc1ccccn1)c1cc(-c2cccnc2)nc2ccc(Br)cc12 | -18% | 3% | -7% | 3.7µM* | 8% | 16
CCC(=O)N1CCc2cc(S(=O)(=O)NC(CC(C)C)C(=O)NCCc3ccccc3)ccc21 (configuration not stated) | 6% | nt | nt | nt | nt | 0
CN1CCN(CCc2nc3cc(NC(=O)COc4ccccc4)ccc3n2C)CC1 | -19% | 429% | 2% | ? | -19% | -9
CCN(CC)CC#CC(O)(c1ccccc1)c1ccccc1 | 14% | 19% | 0% | 131% | -18% | -2
COc1ccc(/C=N\Nc2ccc([N+](=O)[O-])cc2[N+](=O)[O-])c(C(=O)O)c1OC | 8.9µM* | -6% | 0% | 99% | 1% | -27
Cc1ccc(Cl)cc1NC(=O)C(NS(=O)(=O)c1cccs1)c1ccccc1 (configuration not stated) | -1% | ? | 12% | -7% | -12% | -70*
CCc1cc2c(=O)c(-c3ccc4c(c3)OCCO4)c(C)oc2cc1OS(C)(=O)=O | -1% | 4.1µM* | -13% | ? | ? | -63*
COc1ccc(NC(=O)[C@@H]2CC=C[C@@H]3CCN(Cc4ccccc4)C(=O)[C@@H]32)cc1 | nt | nt | nt | nt | 16% | -11
CCN(CC)CCCNC(=S)N1CCN(c2nc(-c3ccccc3)cs2)CC1 | ? | 44% | 1% | ? | 7.9µM* | -31
CCOc1ccccc1N1CC(C(=O)N(Cc2nnc(-c3ccccc3Cl)o2)C2CC2)CC1=O (configuration not stated) | -4% | 9.3µM* | -5% | ? | -3% | -9
Cc1ccc(Oc2c(C(N)=O)cc([N+](=O)[O-])cc2[N+](=O)[O-])cc1 | 11µM* | ? | 12% | -4% | 3.5µM* | 19
COc1ccc(-c2csc3nc(C)n(-n4cccc4)c(=O)c23)cc1 | -5% | -19% | 5% | ? | ? | -62*
CCOC(=O)C1CCN(C(=O)C2CCN(c3nc4ccc(OC)cc4s3)CC2)CC1 | 1% | 10µM* | -7% | ? | ? | 7
COc1cccc(C(=O)NC(C)c2ccc(Br)cc2)c1 (configuration not stated) | 1% | -18% | -19% | -11% | 24% | -8
CC(C)(C)c1nn(-c2ccccc2)c2[nH]c(=O)c(CNCc3ccco3)cc12 | -3% | ? | -14% | ? | -29% | -10
CCOC(=O)c1c(NC(=S)NCc2ccccc2)sc2c1CCN(C(=O)OCC)C2 | 0% | 5.9µM* | 0% | 12µM* | ? | 50
CCOc1cc(C(=O)NCCc2csc(-c3ccc(C)cc3)n2)cc(OCC)c1OCC | -6% | nt | nt | nt | nt | 1
CCNC(=S)NNC(=O)c1cc(Br)cs1 | -6% | -21% | 23% | 14% | 0% | -36
Cc1ccc(C)c(NC(=O)Cn2c(=O)n(Cc3ccc4c(c3)OCO4)c(=O)c3ccccc32)c1 | -6% | nt | nt | nt | nt | 6
Cc1cc(NC(=O)C(C)SCC(=O)Nc2ccccc2C(C)(C)C)no1 (configuration not stated) | -4% | 15µM* | 14% | 13µM* | -5% | ?
CCOc1ccc(C(c2nnnn2C(C)(C)C)N2CCN(C(=O)c3ccco3)CC2)cc1 (configuration not stated) | -13% | -20% | 1% | ? | 7% | -19
SMILES | Sm TGR block | Pf growth 96h | SARS PLP yeast | Pf growth 48h | HCV inhibitor | HCMV inh
Cc1nc(NC(=O)/C=C/c2ccccc2)sc1C(=O)N(C)C | -5% | 43% | -12% | 137% | 21% | 43
O=C1NC(c2ccccc2)=C(c2ccccc2)C1=O | -10% | 10µM* | 2% | 16% | 2% | -15
CCCCN(C=O)c1c(CC)nc2ccc(C(=O)NCCCN3CCCC3=O)cn12 | nt | nt | nt | nt | nt | 9
COc1cc(OC)cc(-c2cc3nc(C)cc(N4CCN(C(=O)c5ccco5)CC4)n3n2)c1 | -3% | 1.9µM* | -5% | nt | nt | nt
C=CCn1c(SCC(=O)NCC2CCCO2)nnc1-c1ccccc1 (configuration not stated) | -7% | 16% | -1% | -7% | 13% | -37
CCOc1ccccc1Nc1nc(-c2sc(NC(=O)c3ccco3)nc2C)cs1 | 0% | 2.3µM* | -5% | 15µM* | ? | 2
Cc1ccc(C(=O)OCN2C(=O)c3ccccc3C2=O)o1 | -16% | 77% | nt | 5% | -14% | -25
O=c1[nH]c2cc3c(cc2cc1CN(CCc1ccccc1)Cc1nnnn1C1CCCC1)OCCO3 | 45µM* | 43% | 0% | 22% | nt | nt
N/C(Cc1ccc([N+](=O)[O-])cc1)=N\OC(=O)COc1ccccc1Cl | -10% | -63% | -17% | 12% | 2% | -102*
Cc1cccn2c(=O)c3cc(C(=O)NCc4ccco4)c(=N)n(C4CCCCC4)c3nc12 | -6% | 20% | 1% | 9.3µM* | ? | nt
C[C@]12c3[nH]c4cc(-c5ccco5)ccc4c3CCN1C(=O)[C@@H](CC(=O)NCc1ccco1)C[C@@H]2C(=O)N1CCCCC1 | nt | nt | -5% | nt | ? | -31
Cc1ccc(NC(=O)c2ncn(CCCNCC3CCCO3)n2)cc1C (configuration not stated) | nt | nt | nt | nt | 29% | 1
CCCCn1c(SCC(=O)NCc2cccs2)nc2c1c(=O)n(C)c(=O)n2C | 15%[11.4 µM] | 9.3µM* | -4% | nt | -2% | 33
O=C(C#Cc1ccccc1)Nc1cccc(F)c1 | -36% | 379% | -16% | ? | ? | -104*
CC(=O)Nc1ccc(NC(=O)COC(=O)c2cc([N+](=O)[O-])ccc2N2CCOCC2)cc1 | -25% | 10% | 1% | -1% | -4% | 10
O=C(O)CC(=O)Nc1cc(Cl)ccc1O | -7% | 6% | 5% | nt | 9% | 18
O=C(CSc1nc(-c2cccc(F)c2)[nH]c1-c1ccccc1)Nc1ccc2c(c1)OCCO2 | 4% | nt | nt | nt | nt | -106*
C/C(=N\NC(=O)c1cc2c(s1)CCC(C)C2)c1ccc[nH]1 (configuration not stated) | 4% | 191% | 1% | 154% | 1% | -16

Bioassay records from PubChem BioAssay.
